Our source for the outcome and AC50 values is PubChem BioAssay (EPA / NIEHS).

Holding throughout (conditions): mRNA level, 48 h; actives raise or lower the signal
Read-out in one assay: CYP2C9 (gene 1559)
The experiment in a line: LTEA_HepaRG_CYP2C9: Life Technologies and Expression Analysis (LTEA) Assay for CYP2C9 using HepaRG (AID 2283484). Put shortly: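 Eight-point concentration-response (highest 100 uM, half-log dilutions) in HepaRG cells for 48 h; CYP2C9 expression by qRT-PCR normalized to ACTB, GAPDH, POLR2A. Bidirectional fit, DMSO baseline.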

Read-out in another assay: CYP2E1 (gene 1571)
Description: LTEA_HepaRG_CYP2E1: Life Technologies and Expression Analysis (LTEA) Assay for CYP2E1 using HepaRG (AID 2283485). Put shortly:
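Assay uses 48 h exposure of HepaRG hepatic cells, eight concentrations to 100 uM. Expression of CYP2E1 is quantified by TaqMan qRT-PCR with ACTB, GAPDH and POLR2A normalization; curves fitted in both directions relative to vehicle.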

Read-out in a further assay: CYP4A11 (gene 1579)
Description: LTEA_HepaRG_CYP4A11: Life Technologies and Expression Analysis (LTEA) Assay for CYP4A11 using HepaRG (AID 2283486). Put shortly: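 CYP4A11 transcript levels were quantified by TaqMan qRT-PCR after HepaRG human liver cells were treated for 48 hours with test chemicals (top 100 uM, half-log dilutions, 0.5% DMSO). Gain or loss of signal was fitted relative to DMSO.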

Read-out in assay [1]: Cytochrome P450 3A4 (Homo sapiens) (UniProt P08684)
The experiment in a line: LTEA_HepaRG_CYP3A4: Life Technologies and Expression Analysis (LTEA) Assay for CYP3A4 using HepaRG (AID 2283487). Put shortly:
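CYP3A4 transcript measured by TaqMan qRT-PCR and normalized to three housekeeping genes after 48 h chemical exposure of human HepaRG cells. Top concentration 100 uM, half-log steps, 0.5% DMSO vehicle; gain or loss fitted against DMSO baseline.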

Read-out in assay [2]: DNA damage-inducible transcript 3 (DDIT3), DDIT3 (gene 1649)
Description: LTEA_HepaRG_DDIT3: Life Technologies and Expression Analysis (LTEA) Assay for DNA damage-inducible transcript 3 (DDIT3) using HepaRG (AID 2283488). Put shortly:
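Eight-point concentration-response (100 uM highest, half-log dilutions) in HepaRG, 48 h, duplicate wells. Endpoint: qRT-PCR mRNA, normalized (ACTB, GAPDH, POLR2A), bidirectional fitting with DMSO as baseline.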

Read-out in assay [3]: Pro-epidermal growth factor (Homo sapiens) (UniProt P01133)
The experiment in a line: LTEA_HepaRG_EGF: Life Technologies and Expression Analysis (LTEA) Assay for Epidermal growth factor (EGF) using HepaRG (AID 2283489). Put shortly:
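qRT-PCR readout of EGF transcript after 48 h chemical exposure of HepaRG cells; eight concentrations from 100 uM down in half-log steps, duplicate wells, 0.5% DMSO vehicle. Bidirectional curve fitting against DMSO baseline.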

Read-out in assay [4]: Early growth response protein 1 (EGR1) transcription factor, EGR1 (gene 1958)
Description: LTEA_HepaRG_EGR1: Life Technologies and Expression Analysis (LTEA) Assay for Early growth response protein 1 (EGR1) transcription factor using HepaRG (AID 2283490). Put shortly:
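EGR1 expression change in human HepaRG after 48 h chemical exposure, assessed by housekeeping-normalized qRT-PCR; concentration-response up to 100 uM, fitted in both directions against DMSO controls.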

Read-out in assay [5]: Ezrin (EZR), EZR (gene 7430)
Description: LTEA_HepaRG_EZR: Life Technologies and Expression Analysis (LTEA) Assay for Ezrin (EZR) using HepaRG (AID 2283491). Put shortly:
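HepaRG, 48 h chemical exposure, 8-pt half-log series from 100 uM, 0.5% DMSO vehicle, duplicates. Read-out: EZR mRNA by TaqMan qRT-PCR (Fluidigm array), housekeeping-normalized; bidirectional curve fit vs DMSO baseline.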

Read-out in another assay: CYP3A5 (gene 1577)
Description: LTEA_HepaRG_CYP3A5: Life Technologies and Expression Analysis (LTEA) Assay for CYP3A5 using HepaRG (AID 2283493). Put shortly:
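Readout was CYP3A5 mRNA by qRT-PCR. HepaRG cultures were exposed for 48 h in serum-free induction medium to chemicals at up to 100 uM, and responses were fitted in both directions relative to DMSO vehicle.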

Read-out in assay [6]: Fatty Acid-Binding Protein 1 (FABP1), FABP1 (gene 2168)
Description: LTEA_HepaRG_FABP1: Life Technologies and Expression Analysis (LTEA) Assay for Fatty Acid-Binding Protein 1 (FABP1) using HepaRG (AID 2283494). Put shortly:
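Values reflect bidirectional concentration-response fitting of FABP1 mRNA change against 0.5% DMSO controls. Human HepaRG cultures received eight half-log doses (top 100 uM) for 48 h; expression quantified by TaqMan qRT-PCR with housekeeping-gene normalization.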

Read-out in assay [7]: Cytochrome P450 4A22 (Homo sapiens) (UniProt Q5TCH4)
The experiment in a line: LTEA_HepaRG_CYP4A22: Life Technologies and Expression Analysis (LTEA) Assay for Cytochrome P450 4A22 (CYP4A22) using HepaRG (AID 2283495). Put shortly:
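HepaRG, 48 h post-plating -> serum-free induction medium; dosed 48 h, duplicate, 8 conc. (100 uM top, half-log), 0.5% DMSO. Readout: CYP4A22 mRNA by qRT-PCR, ACTB/GAPDH/POLR2A normalization; gain/loss fit relative to DMSO.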

Read-out in assay [8]: Cytochrome P450 7A1 (Homo sapiens) (UniProt P22680)
Description: LTEA_HepaRG_CYP7A1: Life Technologies and Expression Analysis (LTEA) Assay for Cytochrome P450 7A1 (CYP7A1) using HepaRG (AID 2283496). Put shortly: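 Using 0.5% DMSO as vehicle and baseline, chemicals were tested in duplicate over an 8-point range from 100 uM on HepaRG cells for 48 h; qRT-PCR signals were normalised to ACTB, GAPDH and POLR2A.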

Read-out in assay [9]: Glutathione S-Transferase (GSTA2), GSTA2 (gene 2939)
Description: LTEA_HepaRG_GSTA2: Life Technologies and Expression Analysis (LTEA) Assay for Glutathione S-Transferase (GSTA2) using HepaRG (AID 2283497). Put shortly:
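Oxidative-stress marker GSTA2 is quantified by TaqMan qRT-PCR in HepaRG cultures treated 48 h across an eight-point range to 100 uM. Expression is normalized to endogenous controls and compared with 0.5% DMSO vehicle.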

Read-out in assay [10]: Glutamate-cysteine ligase catalytic (GCLC), GCLC (gene 2729)
The experiment in a line: LTEA_HepaRG_GCLC: Life Technologies and Expression Analysis (LTEA) Assay for Glutamate-cysteine ligase catalytic (GCLC) using HepaRG (AID 2283498). Put shortly:
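Oxidative-stress marker GCLC is measured as mRNA change in human HepaRG liver cells after 48 h chemical treatment in 0.5% DMSO, eight concentrations from 100 uM. Activity is fitted bidirectionally against vehicle.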

Read-out in assay [11]: growth arrest and DNA damage 45 (GADD45G), GADD45G (gene 10912)
Description: LTEA_HepaRG_GADD45G: Life Technologies and Expression Analysis (LTEA) Assay for growth arrest and DNA damage 45 (GADD45G) using HepaRG (AID 2283499). Put shortly:
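HepaRG, 48 h exposure, top 100 uM, half-log 8-point series, 0.5% DMSO vehicle, duplicates. Readout: GADD45G transcript by qRT-PCR (Fluidigm array), housekeeping-normalised (ACTB/GAPDH/POLR2A). Bidirectional curve fit vs DMSO baseline.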

Read-out in assay [12]: Glutamate-cysteine ligase regulatory (GCLM), GCLM (gene 2730)
The experiment in a line: LTEA_HepaRG_GCLM: Life Technologies and Expression Analysis (LTEA) Assay for Glutamate-cysteine ligase regulatory (GCLM) using HepaRG (AID 2283500). Put shortly:
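In this multiplexed HepaRG gene-expression assay, GCLM mRNA change after 48 h treatment (8 concentrations, max 100 uM) was scored against DMSO by bidirectional curve fitting.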

Read-out in assay [13]: Glutathione S-transferase M3 (GSTM3), GSTM3 (gene 2947)
Description: LTEA_HepaRG_GSTM3: Life Technologies and Expression Analysis (LTEA) Assay for Glutathione S-transferase M3 (GSTM3) using HepaRG (AID 2283501). Put shortly:
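qRT-PCR read-out of GSTM3 transcript, normalized to three housekeeping genes, from human HepaRG cells after 48 h chemical exposure. Eight-point half-log series, top 100 uM, 0.5% DMSO vehicle; gain or loss fitted relative to DMSO baseline.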

Read-out in assay [14]: Heat shock 70 kDa protein 1 (HSPA1A), gene 3303
The experiment in a line: LTEA_HepaRG_HSPA1A: Life Technologies and Expression Analysis (LTEA) Assay for Heat shock 70 kDa protein 1 (HSPA1A) using HepaRG (AID 2283502). Put shortly: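 An oxidative-stress marker readout: HepaRG cells treated 48 h in duplicate with an eight-point series (highest 100 uM) had HSPA1A mRNA quantified by TaqMan qRT-PCR. Activity was fitted in both directions using 0.5% DMSO as baseline.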

Read-out in assay [15]: Hypoxia-inducible factor 1-alpha (Homo sapiens) (UniProt Q16665)
Description: LTEA_HepaRG_HIF1A: Life Technologies and Expression Analysis (LTEA) Assay for Hypoxia-inducible factor 1 (HIF1A) Trancription factor using HepaRG (AID 2283503).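 Further: HIF1A transcript by TaqMan qRT-PCR normalized to ACTB GAPDH and POLR2A.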 Put shortly:
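Gain- or loss-of-signal HIF1A mRNA changes are fitted against a DMSO baseline. HepaRG cultures receive eight concentrations, highest 100 uM, for 48 h in serum-free induction medium with 0.5% DMSO.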

Molecules are shown by their SMILES. Activity calls are given as the source filed them. How the source made its calls: active means hit-call score of the fitted dose curve at least 0.9, where 1 is the maximum; inactive means score below 0.9.

Sequence of Cytochrome P450 3A4 (Homo sapiens) (P08684 whole entry, looked up): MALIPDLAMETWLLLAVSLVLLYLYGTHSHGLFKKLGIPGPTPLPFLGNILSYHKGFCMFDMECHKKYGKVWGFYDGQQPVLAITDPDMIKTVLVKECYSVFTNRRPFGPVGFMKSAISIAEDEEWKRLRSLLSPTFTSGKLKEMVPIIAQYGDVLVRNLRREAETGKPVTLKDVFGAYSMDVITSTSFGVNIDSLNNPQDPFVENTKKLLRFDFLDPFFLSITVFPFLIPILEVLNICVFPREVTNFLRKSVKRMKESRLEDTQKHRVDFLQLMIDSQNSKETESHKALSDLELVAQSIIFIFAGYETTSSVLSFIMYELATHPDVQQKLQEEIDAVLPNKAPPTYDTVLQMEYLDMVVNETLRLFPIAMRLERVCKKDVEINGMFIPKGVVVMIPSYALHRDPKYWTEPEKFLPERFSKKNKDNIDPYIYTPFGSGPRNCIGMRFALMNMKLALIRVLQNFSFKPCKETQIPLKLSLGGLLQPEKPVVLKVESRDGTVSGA
Sequence of Hypoxia-inducible factor 1-alpha (Homo sapiens) (Q16665 whole entry, looked up): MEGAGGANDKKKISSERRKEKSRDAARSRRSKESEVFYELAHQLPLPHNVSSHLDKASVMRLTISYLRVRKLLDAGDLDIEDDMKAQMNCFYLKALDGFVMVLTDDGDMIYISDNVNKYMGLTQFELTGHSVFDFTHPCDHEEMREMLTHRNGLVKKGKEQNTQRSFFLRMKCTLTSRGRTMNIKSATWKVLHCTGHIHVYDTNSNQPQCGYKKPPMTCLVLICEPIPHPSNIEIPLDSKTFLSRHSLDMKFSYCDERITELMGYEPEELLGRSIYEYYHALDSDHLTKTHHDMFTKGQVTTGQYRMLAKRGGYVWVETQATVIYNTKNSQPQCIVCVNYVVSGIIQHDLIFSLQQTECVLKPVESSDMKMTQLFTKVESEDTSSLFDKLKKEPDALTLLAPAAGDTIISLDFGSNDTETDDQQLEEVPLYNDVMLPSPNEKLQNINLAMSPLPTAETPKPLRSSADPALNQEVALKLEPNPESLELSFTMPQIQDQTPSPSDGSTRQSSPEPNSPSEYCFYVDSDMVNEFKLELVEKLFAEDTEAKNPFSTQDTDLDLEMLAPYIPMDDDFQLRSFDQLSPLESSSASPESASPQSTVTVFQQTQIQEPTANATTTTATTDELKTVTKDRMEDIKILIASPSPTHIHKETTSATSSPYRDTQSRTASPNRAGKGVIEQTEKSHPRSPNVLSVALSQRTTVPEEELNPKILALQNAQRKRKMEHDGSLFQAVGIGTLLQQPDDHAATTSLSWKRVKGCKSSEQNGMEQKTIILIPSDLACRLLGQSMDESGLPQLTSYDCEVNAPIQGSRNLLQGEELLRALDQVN

Turning to `N#CC(Br)(Br)C(N)=O`, the result (in the assay with CYP2C9 (gene 1559); with CYP2E1 (gene 1571); with CYP4A11 (gene 1579); in assay [1]; in assay [2]; in assay [3]) was inactive. For the same compound, the compound was called inactive (in assay [4]; in [5]; in the assay with CYP3A5 (gene 1577); in [6]; in [7]; in [8]). In addition, the call in assay [9], in assay [10], in assay [11], in assay [12], in assay [13] and in assay [14] was inactive.

For orientation: AC50 means the concentration at which the activity in the assay is half-maximal. Regarding `O=P(OCCCl)(OCCCl)OCCCl`, the outcome (in the assay with CYP2C9 (gene 1559); in the assay with CYP4A11 (gene 1579); in assay [1]; in assay [2]; in assay [3]; in assay [4]) was inactive. Further, the compound was called inactive (in [5]; in the assay with CYP3A5 (gene 1577); in [6]; in assay [7]; in assay [8]; in assay [9]). In addition, the outcome in assay [10], in [11], in [12], in assay [13] and in assay [15] was inactive. The AC50 with CYP2E1 (gene 1571) is 25.7 µM (active); in assay [14] it was 9.92 µM (active).

Consider `Cc1cc(N=Nc2ccccc2C)ccc1N`, for which the AC50 is 4.8 µM (active) with CYP2C9 (gene 1559); 12.8 µM (active) in the assay with CYP2E1 (gene 1571); 4.52 µM (active) in the assay with CYP4A11 (gene 1579); 2.94 µM (active) in assay [1]; 3.11 µM (active) in the assay with CYP3A5 (gene 1577); 5.03 µM (active) in [6]. For the same compound, the AC50 in assay [7] is 4.39 µM (active); in assay [8], 12.8 µM (active); in [9], 5.01 µM (active); in assay [10], 1.67 µM (active); in [11] it was 4.14 µM (active); in [12] it was 50 µM (active). Also, the AC50 in assay [13] is 1.48 µM (active); in assay [14], 3.55 µM (active). The call in assay [2], in assay [3], in assay [4] and in [5] was inactive.
